# Assay outcomes as filed in PubChem BioAssay.
# Rows were chosen to be rich in hits. Some 8.8% of all compounds tested hit in one or more screens of this group.
# HPGD block – HPGD (human) dehydrogenase inhibition; purified HPGD, NADH fluorescence kinetic, PGE2 substrate; AID 894; Potency, µM, inactives show at the highest dose activity change, negative = inhibition, hits mostly inhibitors; P15428; 150,000 tested, 4.3% active; further: on the % scale 0 is the no-effect control and ±100 the full control effect
#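 NADH formation kinetics: reaction with 30 uM PGE2 and 1 mM NAD+ (final), 20 nM enzyme, Tris-HCl pH 8 with Tween 20, after 15 min compound preincubation at room temperature. Fluorescence change, last versus first of five reads.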
# HTT aggregate – reduces HttQ103-GFP aggregates in PC12 cells. Potency, µM (series often up to 46.1 µM), inactives show at the top dose activity change, negative = inhibition, most hits filed as inhibitors. 220,000 tested, 1.1% active. PC12 HttQ103-GFP aggregates, Acumen cytometry, 40 h. AID 1688; active means well fitted curve in the direction sought with a large enough effect; inconclusive means small, poorly fitted or top-dose-only effect, or another doubt; inactive means no such curve, though single readings can be large; an effect the other way counts as inactive or inconclusive; further: on the % scale 0 is the no-effect control and ±100 the full control effect; nearly all actives have a fitted effect of over 60% in size
#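 Steps: seed 1500 PC12 HTTQ103-GFP cells/well; add tebufenozide, 100 nM final; add compound titration; add ATPLite reagent; quantify GFP aggregates by laser scanning cytometry.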
# HTT cytoprotect – protects HTT-Q103 PC12 cells, measured by ATP. Potency, µM (top dose mostly 56.4 µM), without a hit: cytoprotection (ATP increase), usual class: activators. AID 1471. 230,000 tested, 0.14% active. PC12 HTT-Q103 induced, cytoprotection, ATP luminescence, 40 h; active means well fitted curve in the direction sought with a large enough effect; inconclusive means small, poorly fitted or top-dose-only effect, or another doubt; inactive means no such curve, though single readings can be large; an effect the other way counts as inactive or inconclusive; further: % of control where 0% means no effect; nearly all actives have a fitted effect of over 45% in size
#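 PC12 cells with ecdysone-inducible HTT exon 1 Q103-GFP, induced with 100 nM tebufenozide and co-treated with library compounds in a dose series (1536-well, 1500 cells/well). Cytoprotection read as ATP content by ATPlite luminescence.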
# ALDH1A1 block – inhibitors of human aldehyde dehydrogenase 1A1 | P00352 | Purified ALDH1A1, NADH fluorescence, propionaldehyde substrate | Potency, µM (doses to about 75.3 µM), for the others: at the top dose activity, negative = inhibition, usual class: inhibitors | 220,000 tested, 7.3% active | AID 1030;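 further: plate controls were no enzyme wells and a reference inhibitor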
# Target sequence (P00352 whole entry, looked up): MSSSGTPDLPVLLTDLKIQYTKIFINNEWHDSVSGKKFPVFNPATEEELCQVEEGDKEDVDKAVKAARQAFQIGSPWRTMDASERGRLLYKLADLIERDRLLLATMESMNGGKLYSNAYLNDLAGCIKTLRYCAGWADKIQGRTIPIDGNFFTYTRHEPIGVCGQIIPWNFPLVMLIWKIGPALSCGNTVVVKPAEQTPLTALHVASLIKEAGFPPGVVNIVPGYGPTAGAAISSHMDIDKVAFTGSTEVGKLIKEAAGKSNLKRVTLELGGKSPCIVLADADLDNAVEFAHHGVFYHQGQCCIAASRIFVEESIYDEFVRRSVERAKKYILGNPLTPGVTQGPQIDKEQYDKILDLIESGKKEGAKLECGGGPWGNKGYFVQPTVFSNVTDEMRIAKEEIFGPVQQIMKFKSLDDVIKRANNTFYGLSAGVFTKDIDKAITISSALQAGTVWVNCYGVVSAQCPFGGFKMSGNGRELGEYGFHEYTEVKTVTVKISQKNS
# Lamin A splicing – changes lamin A minigene splicing in HeLa cells. HeLa LMNA splicing GFP/RFP minigene ratio, 48 h. Potency, µM (titrated, usually from 46.1 µM), for the others: top-dose ratio change, negative = inhibition, hits mostly inhibitors. 200,000 tested, 0.01% active; active means well fitted inhibition curve with a large enough effect in the signal ratio, with a control signal flat, not every such curve was filed as active; inconclusive means small, poorly fitted or top-dose-only effect, or effect the other way, or a change in a side signal; the % refers to the signal ratio; further: on the % scale 0 is the no-effect control and ±100 the full control effect
#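 Read-out is the ratio of GFP to DsRed2 object intensity, acquired by 488 nm laser-scanning cytometry on HeLa lamin A-EGFP minigene reporter cells. Compound incubation 48 hrs at 37 °C in Opti-MEM with 2% FBS; DMSO 0.5% final.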
# The depositor's hits bear a star; ? = inconclusive; . = not tested or not shown; [ ] = another dose, or the depositor's remark. Unless noted, the call rests on the fitted dose curve; in most records, active means well fitted inhibition curve with a large enough effect (not every such curve was filed as active); inconclusive means small, poorly fitted or top-dose-only effect, or another doubt; inactive means no such curve, though single readings can be large or run the other way. Potency means the concentration at half of the fitted maximal effect.
SMILES,HPGD block,HTT aggregate,HTT cytoprotect,ALDH1A1 block,Lamin A splicing
COC(=O)[C@H](C)NC(=O)NCc1ccccc1,.,-6%[9.22 µM],-14%[10 µM],.,.
CC(=O)N1CCN(c2ccc(Oc3ncnc4sccc34)cc2)CC1,-1%,18µM*,27%[10 µM],16%,-11%
S=C(N=Nc1ccccc1)NNc1ccccc1,?,13%,.,11µM*,-6%
Cc1ccc2[nH]c(=O)c(CN(Cc3cccs3)Cc3nnnn3CC3CCCO3)cc2c1 (stereo not given),-12%,-9%,-14%[10 µM],20µM*,4%
COc1ccc(Cl)cc1NS(=O)(=O)c1ccc2[nH]c3c(c2c1)CCCC3,.,.,.,.,-23%[46 µM]
COc1ccc(Nc2ncnc3ccccc23)c(OC)c1,?,5%,-41%[10 µM],10µM*,-13%
Cc1csc(Nc2cccc3ccccc23)n1,.,10%,14%,?,-6%[9.22 µM]
Cc1ccc(C)c(C(=O)COc2ccc(C)nc2[N+](=O)[O-])c1,-16%,14%[9.22 µM],-82%,1.6µM*,?
c1ccc(-c2nc(-c3cccc4ccccc34)c(Nc3ccc4ccccc4c3)o2)cc1,-7%,.,-32%,?,.
COc1cc2c(C(=O)Nc3ccc4c(c3)OCO4)cn(CC(C)C)c(=O)c2cc1OC,-3%,-13%,-22%,?,5%
O=C(NCC(c1cccnc1)N1CCN(c2ccccc2F)CC1)C(=O)Nc1ccc(F)cc1F (stereo not given),.,.,.,.,3%[46 µM]
CCOc1cc(C(=O)CCC(=O)OCC(=O)Nc2ccc(C)c(S(=O)(=O)N(C)C)c2)ccc1O,.,12%,-34%,28µM*,-1%[46 µM]
CCN(CC)S(=O)(=O)c1ccc(N2CCCC2)c(NC(=O)C2CCCCC2)c1,.,10%[9.22 µM],-11%[10 µM],.,.
Cc1ccc(Sc2nnc(Cc3ccccc3)c3ccccc23)cc1,-29%,33%[9.22 µM],2%[10 µM],28µM*,?
C=CCSc1nnc(-c2cnn(-c3ccccc3)c2-n2cccc2)n1C,?,-11%,16%,-10%,15%
S=c1[nH]nc(-c2ccc3ccccc3n2)n1-c1ccc(Cl)cc1,10µM*,-5%,2%[10 µM],?,-4%
Cc1ccc(-n2nnnc2SCC(=O)Nc2cccc(NC(=O)c3ccco3)c2)cc1C,.,10µM*,-29%[10 µM],?,?
COc1ccc(N=Cc2cc3c(cc2O)OC(N)=C(C#N)C3c2ccccc2)cc1 (stereo not given),-15%,7.9µM*,7%[1.9 µM],-4%,?
C=CCOC(=O)N[C@@H](c1ccc(Br)cc1)C(C(C)=O)C(C)=O,-10%,.,0%,10%,.
COc1ccccc1OCC(=O)NCC1(N2CCOCC2)CCCCC1,.,.,.,.,0%[46 µM]
COc1ccc(Nc2nnc(SCC(=O)c3cc(C)n(CC4CCCO4)c3C)s2)cc1 (stereo not given),-26%,-13%,-62%,6.3µM*,?
O=C(NCc1ccccc1)C(=O)NCC(c1cccs1)S(=O)(=O)c1ccccc1 (stereo not given),.,.,.,.,16%[46 µM]
COc1cc2c3nnc(-c4ccc(F)cc4)c-3cn(Cc3ccc(C)cc3)c2cc1OC,-16%,-23%,-40%[10 µM],4.5µM*,-9%
CCOC(=O)C1=C(C)NC2=C(C1c1ccc([N+](=O)[O-])cc1)S(=O)(=O)c1ccccc12 (stereo not given),-24%,15%,6%,2.5µM*,?
COc1ccc2cc(CN(CC3CCCO3)C(=S)NCc3ccco3)c(=O)[nH]c2c1 (stereo not given),.,3%[9.22 µM],-7%[10 µM],3.5µM*,.
COc1ccc2c(c1)-c1nc(NC(=O)c3ccco3)sc1CC2,-23%,-19%,-37%[10 µM],?,?
CCOC(=O)c1cc2ccc(OC)c(OC)c2c(=O)s1,-19%,-2%,-5%,-2%,-1%
CC1(C)CC(=O)C2=C(C1)OC(N)=C(C#N)C21C(=O)N(Cc2ccccc2Cl)c2ccccc21 (stereo not given),-2%,28%,-6%[10 µM],2.8µM*,10%
Cc1nnc(SCC(=O)c2ccc(Br)cc2)s1,.,4%,1%,1%,12%[46 µM]
O=C(CN1CC(=O)Oc2ccccc21)OCC(=O)c1ccc(F)cc1,.,-3%,2%,20µM*,?
